Records with an inconclusive call do not appear. Activity calls are given as the source filed them. Calls come from the whole dose curve; as a rule, active = well fitted inhibition curve with a large enough effect; inconclusive = small, poorly fitted or top-dose-only effect; inactive = flat fitted curve, though single readings scatter.
Tests used:
NIH3T3 [1] = test: Cytotoxic Profiling of Annotated Libraries Using Quantitative High-Throughput Screening (AID 1296008); conditions: Five cell lines viability, CellTiter-Glo ATP luminescence, 48-72 h; max response: active compounds read low
Method in brief: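 Cytotoxicity was measured as CellTiter-Glo ATP luminescence, read after 10 min at room temperature. Compound treatment of the cells lasted 48 or 72 hr at 37 degrees Celsius in a qHTS format.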

HACAT = test: qHTS assay to identify novel small-molecules to repurpose for Merkel cell carcinoma treatment (AID 1296009); conditions: MCC and control cell lines, CellTiter-Glo viability, 72 h; at 44.8 µM (top of the series) unless noted
Method in brief: (§1)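 After compound transfer in DMSO, plates were kept 72 hr at 37 degree celsius. Luminescent ATP signal from CellTiter-Glo served as viability measure, normalized against DMSO and no-cell controls.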

MCC-13 = test: as above; conditions: MCC and control cell lines, CellTiter-Glo viability, 72 h; series mostly up to 46 µM
Method in brief: as §1

MCC-26 = test: as above; conditions: MCC and control cell lines, CellTiter-Glo viability, 72 h; series mostly up to 46 µM
Method in brief: as §1

MKL-1 = test: as above; conditions: MCC and control cell lines, CellTiter-Glo viability, 72 h; series mostly up to 46 µM
Method in brief: as §1

MKL-2 = test: as above; conditions: MCC and control cell lines, CellTiter-Glo viability, 72 h; series mostly up to 46 µM
Method in brief: as §1

NIH3T3 [2] = test: as above; conditions: MCC and control cell lines, CellTiter-Glo viability, 72 h; at 44.8 µM (top of the series) unless noted
Method in brief: as §1

UISO = test: as above; conditions: MCC and control cell lines, CellTiter-Glo viability, 72 h; series mostly up to 46 µM
Method in brief: as §1

WaGa = test: as above; conditions: MCC and control cell lines, CellTiter-Glo viability, 72 h; series mostly up to 46 µM
Method in brief: as §1

HEK293T = test: as above; conditions: MCC and control cell lines, CellTiter-Glo viability, 72 h; at 44.8 µM (top of the series) unless noted
Method in brief: as §1
% is set by controls: 0 for no effect and ±100 for the full control effect.
Note: nearly all actives have a fitted effect of over 60% in size.

CCCCC(O)/C=C(C)/C=C/C=C/C(=O)N1CCCC1=O (stereo not drawn)
inactive: outcome (NIH3T3 [1]) | outcome (HACAT) | Potency (MCC-13) | Potency (MCC-26) | Potency (MKL-1) | Potency (MKL-2) | outcome (NIH3T3 [2]) | Potency (UISO) | Potency (WaGa)

CCCc1ncc(C(=O)O)s1
inactive: outcome (NIH3T3 [1]) | outcome (HACAT) | Potency (MCC-13) | Potency (MCC-26) | Potency (MKL-1) | Potency (MKL-2) | outcome (NIH3T3 [2]) | Potency (UISO) | Potency (WaGa)

CCN(CC)CC(=O)OCC(=O)[C@@]1(O)CC[C@H]2[C@@H]3CCC4=CC(=O)CC[C@]4(C)[C@H]3[C@@H](O)C[C@@]21C
inactive: outcome (NIH3T3 [1]) | outcome (HACAT) | Potency (MCC-13) | Potency (MCC-26) | Potency (MKL-1) | Potency (MKL-2) | outcome (NIH3T3 [2]) | Potency (UISO) | Potency (WaGa)

COCCc1ccccn1
inactive: outcome (NIH3T3 [1]) | outcome (HACAT) | Potency (MCC-13) | Potency (MCC-26) | Potency (MKL-1) | Potency (MKL-2) | outcome (NIH3T3 [2]) | Potency (UISO) | Potency (WaGa)

O=C1CC(c2ccc(Cl)cc2)CC(=O)N1
inactive: max response (NIH3T3 [1]) -1.3% | outcome (HACAT) | outcome (HEK293T) | Potency (MCC-13) | Potency (MCC-26) | Potency (MKL-1) | Potency (MKL-2) | Potency (UISO) | Potency (WaGa)

CO/N=C(\C(=O)O)c1csc(NC(=O)CCl)n1
inactive: outcome (NIH3T3 [1]) | outcome (HACAT) | Potency (MCC-13) | Potency (MCC-26) | Potency (MKL-1) | Potency (MKL-2) | outcome (NIH3T3 [2]) | Potency (UISO) | Potency (WaGa)

O=C(O)[C@H](O)[C@@H](O)[C@H](O[C@@H]1O[C@H](CO)[C@H](O)[C@H](O)[C@H]1O)[C@H](O)CO
inactive: max response (NIH3T3 [1]) -0.868% | outcome (HACAT) | outcome (HEK293T) | Potency (MCC-13) | Potency (MCC-26) | Potency (MKL-1) | Potency (MKL-2) | Potency (UISO) | Potency (WaGa)

CC(=O)Nc1ccc(S(=O)(=O)Nc2cc(C)on2)cc1
inactive: outcome (NIH3T3 [1]) | outcome (HACAT) | Potency (MCC-13) | Potency (MCC-26) | Potency (MKL-1) | Potency (MKL-2) | outcome (NIH3T3 [2]) | Potency (UISO) | Potency (WaGa)

CCOC(=O)C(O)c1ccccc1 (stereo not drawn)
inactive: max response (NIH3T3 [1]) 0.37% | outcome (HACAT) | outcome (HEK293T) | Potency (MCC-13) | Potency (MCC-26) | Potency (MKL-1) | Potency (MKL-2) | Potency (UISO) | Potency (WaGa)

Cc1ccc(/C=N/n2c(-c3ccccc3)csc2=S)cc1
inactive: max response (NIH3T3 [1]) -3.86% | outcome (HACAT) | Potency (MCC-13) | Potency (MCC-26) | Potency (MKL-1)

CC(C)NC(=O)c1ccc(C=O)cc1
inactive: max response (NIH3T3 [1]) 3.81% | outcome (HACAT) | outcome (HEK293T) | Potency (MCC-13) | Potency (MCC-26) | Potency (MKL-1) | Potency (MKL-2) | Potency (UISO) | Potency (WaGa)

COc1cc2c(cc1OC)C(=O)CC2
inactive: outcome (NIH3T3 [1]) | outcome (HACAT) | Potency (MCC-13) | Potency (MCC-26) | Potency (MKL-1) | Potency (MKL-2) | outcome (NIH3T3 [2]) | Potency (UISO) | Potency (WaGa)

CC(=O)N[C@@H](CCC(N)=O)C(=O)O
inactive: max response (NIH3T3 [1]) -1.83% | outcome (HACAT) | outcome (HEK293T) | Potency (MCC-13) | Potency (MCC-26) | Potency (MKL-1) | Potency (MKL-2) | Potency (UISO) | Potency (WaGa)

Cc1coc2ccccc2c1=O
inactive: outcome (NIH3T3 [1]) | outcome (HACAT) | Potency (MCC-13) | Potency (MCC-26) | Potency (MKL-1) | Potency (MKL-2) | outcome (NIH3T3 [2]) | Potency (UISO) | Potency (WaGa)

CO[C@@]1(NC(=O)CSC[C@@H](N)C(=O)O)C(=O)N2C(C(=O)O)=C(CSc3nnnn3C)CS[C@@H]21
inactive: max response (NIH3T3 [1]) -3.38% | outcome (HACAT) | outcome (HEK293T) | Potency (MCC-13) | Potency (MCC-26) | Potency (MKL-1) | Potency (MKL-2) | Potency (UISO) | Potency (WaGa)

C[C@@H](C1=C(CCN(C)C)Cc2ccccc21)c1ccccn1
inactive: max response (NIH3T3 [1]) 1.99% | outcome (HACAT) | Potency (MCC-13) | Potency (MCC-26) | Potency (MKL-1) | Potency (MKL-2) | Potency (UISO) | Potency (WaGa)

COc1ccccc1N1CCN(CC(O)COc2cc(OC)c(OC)c(OC)c2)CC1 (stereo not drawn)
inactive: max response (NIH3T3 [1]) -5.07% | outcome (HACAT) | Potency (MCC-13) | Potency (MCC-26) | Potency (MKL-1) | Potency (MKL-2) | Potency (UISO) | Potency (WaGa)

COCCOCC(OC)OC
inactive: max response (NIH3T3 [1]) 1.4% | outcome (HACAT) | Potency (MCC-13) | Potency (MCC-26) | Potency (MKL-1) | Potency (MKL-2) | Potency (UISO) | Potency (WaGa)

CN1C(=O)CC(C)(c2ccccc2)C1=O (stereo not drawn)
inactive: outcome (NIH3T3 [1]) | outcome (HACAT) | Potency (MCC-13) | Potency (MCC-26) | Potency (MKL-1) | Potency (MKL-2) | outcome (NIH3T3 [2]) | Potency (UISO) | Potency (WaGa)

Cc1ccc(O)cc1
inactive: max response (NIH3T3 [1]) 0.99% | outcome (HACAT) | Potency (MCC-13) | Potency (MCC-26) | Potency (MKL-1) | Potency (MKL-2) | Potency (UISO) | Potency (WaGa)

COc1ccc2nc(SCc3ncc(C)c(OC)c3C)[nH]c2c1
inactive: outcome (NIH3T3 [1]) | outcome (HACAT) | Potency (MCC-13) | Potency (MCC-26) | Potency (MKL-1) | Potency (MKL-2) | outcome (NIH3T3 [2]) | Potency (UISO) | Potency (WaGa)

O=C1CC2(CCCC2)CC(=O)N1
inactive: outcome (NIH3T3 [1]) | outcome (HACAT) | Potency (MCC-13) | Potency (MCC-26) | Potency (MKL-1) | Potency (MKL-2) | outcome (NIH3T3 [2]) | Potency (UISO) | Potency (WaGa)

Cc1cnc(NS(=O)(=O)c2ccc(N)cc2)nc1
inactive: max response (NIH3T3 [1]) 2.98% | outcome (HACAT) | Potency (MCC-13) | Potency (MCC-26) | Potency (MKL-1) | Potency (MKL-2) | Potency (UISO) | Potency (WaGa)

Source: PubChem BioAssay (NCATS)
